According to PubChem BioAssay AID504941 (Broad Institute, 2011):
The campaign covered roughly 1,200 compounds. About 170 (14%) were called active. The list is a sample of the results. Results with a measured potency or affinity are listed apart. A number with no mark means an inactive call. How the calls were made is not given here.

Assay: twin-arginine translocation blockade, bacterial reporter – cherry-pick, set 2, plate reader, dose response (AID 504941)
Details: E. coli Tat transport reporter; series mostly up to 38 µM; activity change, negative = inhibition: at the top concentration

SMILES	activity change, negative = inhibition [%]
Cn1cc(CN2CCC(CO)(CCCc3ccccc3)CC2)c(-c2ccccc2)n1	12
Cc1ccc(NC(=O)c2ccc(Oc3ncccn3)cc2)cc1	0.345
Cc1cc(=O)[nH]c(SCC(=O)NCc2ccc3c(c2)OCO3)n1	-7.75
CC(C)C(=O)Nc1ccc(Nc2ccccc2)cc1	9.17
CCCCOc1ccc(NC(=O)c2cc(F)c(F)cc2Cl)cc1	8.26
O=C(Cn1nc(C(=O)O)c2ccccc2c1=O)NCc1ccco1	34
O=C(NCCc1ccccc1)c1n[nH]c2ccccc12	12
CCc1ccc(C(C(=O)NC2CCCC2)N(CCOC)C(=O)CCC(=O)Nc2cc(C)on2)cc1 (stereo not given)	0.853
Cc1nc(SCc2ccc(C(=O)O)cc2)c2c(C)c(C)sc2n1	9.12
CN(C)CCCNC(=O)C(=O)NCC1CCCO1 (stereo not given)	21.6
CCO[C@@H]1OC(C(=O)O)=C[C@H](C)[C@H]1CCCO	15.7
CC(=O)Oc1ccc(C(=O)Cc2ccccn2)c(O)c1	-34.4
CC(C)[C@@H](C(=O)N1CCNCC1)n1cc(CCO)nn1	15.8
CCOC(=O)c1cnn(-c2cc(C)c3ccccc3n2)c1N	0.267
NS(=O)(=O)c1ccc(CCNc2nc(C(F)(F)F)nc3ccccc23)cc1	-18.2
CCSC(=O)NC12CC3CC(CC(C3)C1)C2	12
Cc1ccc(C)n1-c1ccc(-c2ccnc(N)n2)cc1	-3.79
O=[N+]([O-])c1cccc(N(CC(O)CN2CCCCC2)S(=O)(=O)c2ccccc2)c1 (stereo not given)	-2.2
C#CC(C)(CC)NC(=O)c1cc2cccc(CC=C)c2oc1=O (stereo not given)	-4.26
COc1ccc(S(=O)(=O)N2CCC(C(N)=O)CC2)cc1	-6.67
CCOC(=O)c1c(NC(=O)CSc2n[nH]c(CNc3ccccc3)n2)sc(C)c1C	-2.05
C=CCN1C=C2C(=O)C(C)(OC(=O)c3ccc(OC)cc3)C(=O)C(c3ccco3)=C2C=C1CCCC (stereo not given)	-17.3
O=C(O)c1cccc(NC(=O)c2ccccc2)c1	7.3
CC(C)N(c1ccccc1)c1ccc(NC(=O)COC(=O)CCN2C(=O)c3cccc([N+](=O)[O-])c3C2=O)cc1	-0.764
O=C(CSc1cn(CCNC(=O)c2c(F)cccc2F)c2ccccc12)NCC1CCCO1 (stereo not given)	-4.72
O=C(CSc1ncnc2c1nnn2Cc1ccccc1F)NCC1CCCO1 (stereo not given)	-22.2
Cc1ccccc1OCC(=O)Nc1ccc(S(=O)(=O)Nc2onc(C)c2C)cc1	14.2
O=C(/C=C/Nc1ccccc1Br)c1ccccn1	-9.87

SMILES	activity change, negative = inhibition [%]
CC1(C)CC(NC(=O)c2ccc(-c3ccc([N+](=O)[O-])cc3)o2)CC(C)(C)N1	-19.5
Cc1ccc(NC(=S)NC(=O)c2ccc(F)cc2)cc1S(=O)(=O)Nc1ccccc1Cl	-2.37
C[C@H]1CN([C@@H](C)CO)C(=O)c2cccc(NS(=O)(=O)c3ccc(F)cc3)c2O[C@H]1CN(C)Cc1ccc(Cl)c(Cl)c1	35.5
COC(C(=O)Nc1ccnn1C1CCN(C(=O)c2ccc(C=O)cc2)CC1)c1ccccc1 (stereo not given)	-9.7
Cc1ccc(NC(=O)c2cccs2)cc1S(=O)(=O)Nc1cccc(Cl)c1	22
Cc1ccccc1-n1c(SCC(=O)N2CCOCC2)nc(O)c(Cc2ccccc2)c1=O	-5.11
COCCn1c(=NC(=O)c2ccc3c(c2)OCCO3)sc2cc(S(N)(=O)=O)ccc21	-9.51
CN1CCc2c(sc3nc(SCC(=O)N4CCOCC4)nc(N)c23)C1	-3.11
COC(=O)C1(S(=O)(=O)C2(C(=O)OC)CCCC2)CCCC1	-3.26
Cc1ccc(NCc2nnc3n2CCCCC3)c(C)c1	20.5
O=c1cc(O)nc[nH]1	-1.49
CC1(C)CC(=O)C/C(=N\NC(=O)CCc2ccc(S(=O)(=O)N3CCOCC3)cc2)C1	0.359
COc1cccc(COC(=O)C2CC(=O)N(Cc3ccco3)C2)c1OC (stereo not given)	-18.3
CCc1ccc2c(CSc3nnnn3C)cc(=O)oc2c1	1.88
O=c1[nH]c(N2CCCCC2)nc2c1CCCC2	22.6
S=c1nc(-c2ccccc2Br)[nH][nH]1	3.19
CCOC(=O)N1CCN(c2ccc(C(=O)CC)cc2F)CC1	-16.3
CN(C)c1nc(SCC#N)nc(N2CCOCC2)n1	-12.4
CCCC(=O)NC1=C(C#N)C2(CCCC2)Cc2ccccc21	21.4
c1ccc(CC2=NCCN2)cc1	27.8
O=C(Nc1cccc(NC(=O)c2ccco2)c1)c1ccccc1	-7.6
O=S(=O)(/N=C(/Nc1ccccc1)c1ccccc1)c1cccs1	16
N#Cc1ccccc1CSc1ccccn1	-4.99
O=C1CCCN1Cc1ccccc1	3.9
COc1ccc(Cl)cc1S(=O)(=O)Nc1noc2ccccc12	-10.8
Nc1ccccc1C(=O)NCC1(c2ccccc2)CCCC1	-13.6
Cc1ccccc1Nc1nnc(C)c(=O)[nH]1	-11.2
